The supplement of paper PMC8728848
The full list was thinned out, with the strongest signals kept by preference.

Columns and labels:
Test in all cases: glycan array binding signal (z-score within array); higher = stronger binding
Conditions in all cases: glycan notation: IUPAC condensed, linker removed
Fuc(a1-2)Gal = target: Fuc(a1-2)Gal
Outline: (§1)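 From the Consortium for Functional Glycomics database, 3228 arrays were curated, keeping only those whose protein sequence was available. Binding is given as a within-array Z-score averaged across arrays sharing a protein sequence and across linkers. Negative Z-scores can be read as non-binding.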

[1] = target: Fuc(a1-2)Gal(b1-3)GlcNAc(b1-2)Man(a1-3)[Fuc(a1-2)Gal(b1-3)GlcNAc(b1-2)Man(a1-6)]Man(b1-4)GlcNAc(b1-4)GlcNAc
Outline: as §1

[2] = target: Fuc(a1-2)Gal(b1-3)GlcNAc(b1-3)[Gal(b1-4)GlcNAc(b1-6)]Gal(b1-4)Glc
Outline: as §1

[3] = target: Fuc(a1-2)Gal(b1-3)[Fuc(a1-4)]GlcNAc(b1-3)[Gal(b1-4)GlcNAc(b1-6)]Gal(b1-4)Glc
Outline: as §1

[4] = target: Fuc(a1-2)Gal6S(b1-3)GlcNAc6S
Outline: as §1

[5] = target: Fuc(a1-2)[Gal(a1-3)]Gal(b1-4)GlcNAc
Outline: as §1

[6] = target: Fuc(a1-2)[GalNAc(a1-3)]Gal(b1-3)GlcNAc(b1-2)Man(a1-3)[Fuc(a1-2)[GalNAc(a1-3)]Gal(b1-3)GlcNAc(b1-2)Man(a1-6)]Man(b1-4)GlcNAc(b1-4)GlcNAc
Outline: as §1

[7] = target: Fuc(a1-2)[GalNAc(a1-3)]Gal(b1-3)GlcNAc(b1-3)GalNAc
Outline: as §1

[8] = target: Fuc(a1-2)[GalNAc(a1-3)]Gal(b1-4)[Fuc(a1-3)]GlcNAc(b1-3)GalNAc
Outline: as §1

[9] = target: Fuc(a1-3)[Gal(b1-4)]GlcNAc(b1-6)GalNAc
Outline: as §1

[10] = target: Gal(a1-3)Gal(b1-3)[Fuc(a1-4)]GlcNAc(b1-2)Man(a1-3)[Gal(a1-3)Gal(b1-3)[Fuc(a1-4)]GlcNAc(b1-2)Man(a1-6)]Man(b1-4)GlcNAc(b1-4)GlcNAc
Outline: as §1

Gal(a1-3)Gal(b1-4)GlcNAc = target: Gal(a1-3)Gal(b1-4)GlcNAc
Outline: as §1

[11] = target: Gal(a1-3)Gal(b1-4)[Fuc(a1-3)]GlcNAc
Outline: as §1

Gal(a1-3)GalNAc = target: Gal(a1-3)GalNAc
Outline: as §1

[12] = target: Gal(a1-4)Gal(b1-3)GlcNAc(b1-2)Man(a1-3)[Gal(a1-4)Gal(b1-3)GlcNAc(b1-2)Man(a1-6)]Man(b1-4)GlcNAc(b1-4)GlcNAc
Outline: as §1

[13] = target: Gal(b1-3)GalNAc(b1-4)Gal(b1-4)Glc
Outline: as §1

[14] = target: Gal(b1-3)GlcNAc(b1-2)Man(a1-3)[Gal(b1-3)GlcNAc(b1-2)Man(a1-6)]Man(b1-4)GlcNAc(b1-4)GlcNAc
Outline: as §1

[15] = target: Gal(b1-3)GlcNAc(b1-3)Gal(b1-4)Glc
Outline: as §1

[16] = target: Gal(b1-3)GlcNAc(b1-3)Gal(b1-4)[Fuc(a1-3)]GlcNAc(b1-6)[Gal(b1-3)GlcNAc(b1-3)]Gal(b1-4)Glc
Outline: as §1

[17] = target: Gal(b1-3)[Neu5Ac(a2-6)]GalNAc
Outline: as §1

[18] = target: Gal(b1-3)[Neu5Ac(a2-6)]GlcNAc(b1-4)Gal(b1-4)Glc
Outline: as §1

[19] = target: Gal(b1-4)GlcNAc(b1-2)Man(a1-3)[Gal(b1-4)GlcNAc(b1-2)Man(a1-6)][GlcNAc(b1-4)]Man(b1-4)GlcNAc(b1-4)[Fuc(a1-6)]GlcNAc
Outline: as §1

[20] = target: Gal(b1-4)GlcNAc(b1-3)Gal(b1-4)GlcNAc(b1-3)Gal(b1-4)GlcNAc(b1-2)Man(a1-3)[Gal(b1-4)GlcNAc(b1-3)Gal(b1-4)GlcNAc(b1-3)Gal(b1-4)GlcNAc(b1-2)Man(a1-6)]Man(b1-4)GlcNAc(b1-4)GlcNAc
Outline: as §1

[21] = target: Gal(b1-4)GlcNAc(b1-3)Gal(b1-4)GlcNAc(b1-3)Gal(b1-4)GlcNAc(b1-3)Gal(b1-4)GlcNAc(b1-2)Man(a1-3)[Gal(b1-4)GlcNAc(b1-3)Gal(b1-4)GlcNAc(b1-3)Gal(b1-4)GlcNAc(b1-3)Gal(b1-4)GlcNAc(b1-2)Man(a1-6)]Man(b1-4)GlcNAc(b1-4)GlcNAc
Outline: as §1

[22] = target: Gal(b1-4)GlcNAc(b1-3)Gal(b1-4)GlcNAc(b1-3)Gal(b1-4)GlcNAc(b1-3)Gal(b1-4)GlcNAc(b1-2)[Gal(b1-4)GlcNAc(b1-3)Gal(b1-4)GlcNAc(b1-3)Gal(b1-4)GlcNAc(b1-3)Gal(b1-4)GlcNAc(b1-6)]Man(a1-6)[Gal(b1-4)GlcNAc(b1-3)Gal(b1-4)GlcNAc(b1-3)Gal(b1-4)GlcNAc(b1-3)Gal(b1-4)GlcNAc(b1-2)Man(a1-3)]Man(b1-4)GlcNAc(b1-4)[Fuc(a1-6)]GlcNAc
Outline: as §1

[23] = target: Gal(b1-4)GlcNAc(b1-3)Gal(b1-4)GlcNAc(b1-3)Gal(b1-4)GlcNAc(b1-3)Gal(b1-4)GlcNAc(b1-3)Gal(b1-4)GlcNAc(b1-2)[Gal(b1-4)GlcNAc(b1-3)Gal(b1-4)GlcNAc(b1-3)Gal(b1-4)GlcNAc(b1-3)Gal(b1-4)GlcNAc(b1-3)Gal(b1-4)GlcNAc(b1-6)]Man(a1-6)[Gal(b1-4)GlcNAc(b1-3)Gal(b1-4)GlcNAc(b1-3)Gal(b1-4)GlcNAc(b1-3)Gal(b1-4)GlcNAc(b1-3)Gal(b1-4)GlcNAc(b1-2)Man(a1-3)]Man(b1-4)GlcNAc(b1-4)[Fuc(a1-6)]GlcNAc
Outline: as §1

[24] = target: Gal(b1-4)GlcNAc(b1-3)[Fuc(a1-3)GlcNAc(b1-6)]Gal(b1-4)Glc
Outline: as §1

B1: Sp8391B-bot-388-20-388 (Bacteroides ovatus) (protein)
chain: GCQNNDENEQHYDNKLFISASNFTKEILFKAGDTNVETGLSVAIAKPEEHDIKVTMSPAPELLSTYKLAYYDETAVLLSEEHYSMPETSTTIKSGSIVSPELPIEFINTGELDIKTTYVLPVTIKSVEGIGVLQSAKTYYYVFRGASLINVVCNISRNRAYPDFKNDSKFNNLTENTMEILFKANSFPNTLNTLMGIESNYLLRIGDATIPNNQLQVATSVNNCTSADLQLESGKWYHVAVAFNKGNVKVYINGVEKLSGSTGKSSVSLGAKHTNEEDGSRCFWVGYSYKDDRYFDGVVSEVRIWNRALTAEEIQATNHFYTIEPESEGLIAYWKFDEGSGTVAKDYSVSGYDLTIEKEPKWESVSLPQ
Fuc(a1-2)Gal
  glycan array binding signal (z-score): -0.522
[1]
  glycan array binding signal (z-score): 2.69
[2]
  glycan array binding signal (z-score): -0.322
[3]
  glycan array binding signal (z-score): 1.29
[4]
  glycan array binding signal (z-score): -0.154
[5]
  glycan array binding signal (z-score): -0.199
[6]
  glycan array binding signal (z-score): 0.439
[7]
  glycan array binding signal (z-score): -0.474
[8]
  glycan array binding signal (z-score): -0.673
[9]
  glycan array binding signal (z-score): 4.03
[10]
  glycan array binding signal (z-score): 8.13
Gal(a1-3)Gal(b1-4)GlcNAc
  glycan array binding signal (z-score): -0.489
[11]
  glycan array binding signal (z-score): -0.616
Gal(a1-3)GalNAc
  glycan array binding signal (z-score): -0.069
[12]
  glycan array binding signal (z-score): 2.6
[13]
  glycan array binding signal (z-score): 0.437
[14]
  glycan array binding signal (z-score): 3.77
[15]
  glycan array binding signal (z-score): 0.105
[16]
  glycan array binding signal (z-score): 12.8
[17]
  glycan array binding signal (z-score): -0.208
[18]
  glycan array binding signal (z-score): -0.044
[19]
  glycan array binding signal (z-score): -0.897
[20]
  glycan array binding signal (z-score): 2.45
[21]
  glycan array binding signal (z-score): 2.49
[22]
  glycan array binding signal (z-score): -0.629
[23]
  glycan array binding signal (z-score): -0.112
[24]
  glycan array binding signal (z-score): 0.415
